Experimental data from ChEMBL document CHEMBL3988442, “University of Dundee, Small-Polar-MMV Screening Library” (2021).
Hit rate of the full screen: of about 38,000 compounds, about 1,200 (3.2%) showed an effect of 50% or more. The median lay at about -58%. The sample holds strong results, similar compounds and a random draw of the others, so the mix is not that of the screen.

test system: Plasmodium falciparum; experiment: Calibr Malaria Delayed Death Assay SOP; format: functional, organism-based; design: scale not given: in the data most compounds retested in dose-response had high values; details: concentration 4.99e-06 (unit not given; other assays of the set use mol/L)

In order of falling “Percent Effect” value:
1. COCC(O)CN(C)c1ccnc2cc(Br)ccc12 (centres undefined)  94.48%
2. Cc1c(C)n(CC(O)CN2CCN(CCO)CC2)c2c(Cl)cccc12.Cl (centres undefined)  88.07%
3. Cc1cc(N2CCC(NC(C)Cc3ccsc3)CC2)nc(C)n1 (centres undefined)  85.1%
4. Cc1n[nH]cc1CNC1(c2ccc(F)cc2)CCCC1  82.35%
5. O=S(=O)(NCCN1CC=CC1)c1ccc(Cl)cc1  75.13%
6. Cc1cc(N2CCC(NCCOc3ccccc3)CC2)nc(C)n1  74.5%
7. CCC(=O)NCC(=O)NCC1(c2c(F)cccc2F)CCCC1  72.49%
8. Cc1ccc(Sc2ccc(CN3CCC4(CCCNC4=O)C3)o2)cc1 (centres undefined)  71.68%
9. Cc1cc(C)c(Cn2cncn2)cc1CN1CCC(CN)C1 (centres undefined)  68.64%
10. COC(=O)NCC(=O)NCC1(c2c(F)cccc2F)CCCC1  68.39%
11. CCCn1ncc(-c2ccnc(NC3CC(C)(C)NC(C)(C)C3)n2)c1C  66.75%
12. CN1CCO[C@@H]2CN(S(=O)(=O)c3ccc(F)cc3)CC[C@@H]2C1.O=C(O)C(F)(F)F  61.54%
13. Cc1nc(C)c(C)c(N2CCC(NCCOc3ccccc3)CC2)n1  61.44%
14. CN(C)c1ccnc(N2CCC(NCCOc3ccccc3)CC2)n1  59.77%
15. COc1ccc(S(=O)(=O)N2C[C@@H]3CN(C)CCO[C@@H]3C2)cc1  58.7%
16. O=C1NCCCC12CCN(Cc1ccc(SC3CCCCC3)o1)C2 (centres undefined)  54.2%
17. CCc1nccn1-c1cccc(C2CCCN(C3CCCCC3)C2)n1 (centres undefined)  50.94%
18. CC(C)N1CCO[C@@H]2CN(S(=O)(=O)c3cccs3)CC[C@@H]2C1.O=C(O)C(F)(F)F  50.24%
19. CN1CCO[C@@H]2CN(S(=O)(=O)c3ccccc3F)CC[C@@H]2C1.O=C(O)C(F)(F)F  48.77%
20. CCC(C)NC(=O)c1cccc(CNCc2csc(C(C)C)n2)c1 (centres undefined)  46.44%
21. Cc1cccc(N2CCC(N3CCC4(CCCNC4=O)C3)CC2)c1C (centres undefined)  41%
22. CCN1CCO[C@@H]2CN(S(=O)(=O)c3cccs3)CC[C@@H]2C1.O=C(O)C(F)(F)F  37.95%
23. Cc1n[nH]cc1CNC1(Cc2ccc(Br)cc2)CCCCC1  36.65%
24. CN1CCO[C@@H]2CN(S(=O)(=O)c3ccccc3)CC[C@@H]2C1.O=C(O)C(F)(F)F  31.75%
25. COc1cccc2c1ccn2CCC(=O)Nc1c2c(nn1C)CSC2  27.59%
26. CC/C=C(/C)C(=O)NCCc1csc(N2CCCC2)n1  23.92%
27. Cc1n[nH]cc1CNC1(c2ccc(Br)cc2)CC1  18.93%
28. CC(C)c1nccn1-c1cncc(C2CCCN(C3CCCCC3)C2)n1 (centres undefined)  18.59%
29. Cc1cc(N2CCC(N(C)C(=O)c3ccccc3)CC2)nc(C)n1  16.92%
30. Cc1cc(C)c(Cn2cncn2)cc1CN1CC[C@H]2CC[C@@H](C1)N2  12.41%
31. CC(=O)c1cnc(N(C)Cc2cc(C)cc(C)n2)nc1C  10.35%
32. Cc1ccnc(N2CCC(NCCOc3ccccc3)CC2)n1  9.901%
33. COCc1cc(N2CCOC(c3ccc(Cl)cc3)C2)ncn1 (centres undefined)  9.167%
34. Cc1ccccc1CN1CCC(CNC(=O)Cn2cncn2)CC1  1.836%
35. O=C(O)C(F)(F)F.O=C1[C@H]2CN(S(=O)(=O)c3ccccc3)C[C@H]2CN1Cc1cccnc1  0.7029%
36. Cc1nccn1-c1cccc(C2CCCN(C3CCCC3)C2)n1 (centres undefined)  -3.48%
37. COc1cccc(C(c2c(C)n[nH]c2O)c2c(C)n[nH]c2O)c1OC  -4.815%
38. O=C(Nc1ccccn1)C1CCN(Cc2cccc3c2OCCO3)CC1  -6.102%
39. Cc1ccc(CN2C[C@@H](c3ccccc3)[C@@]3(CCNC3=O)C2)o1  -6.391%
40. CCCn1ncc(-c2ccnc(NC3CCSC3)n2)c1C (centres undefined)  -9.069%
41. COCC1COCCC12CCN(Cc1cccs1)CC2.O=C(O)C(F)(F)F (centres undefined)  -9.919%
42. O=C(COCCOc1ccccc1)NC1CCN(c2ncccn2)CC1  -10.36%
43. Cc1ncc2c(n1)CN(CC(=O)Nc1cc(C)on1)CC2  -14.27%
44. CCC(C)NC(=O)Cn1ncc2c1c(C)nn2CC (centres undefined)  -14.73%
45. c1ccc(OCCNC2CCN(c3ncccn3)CC2)cc1  -18.18%
46. CNC(=O)c1cc2c(nc1N(C)C)CCN(c1ncccn1)CC2.O=C(O)C(F)(F)F  -20.28%
47. CN1CCO[C@@H]2CN(S(=O)(=O)c3ccccc3)C[C@@H]2C1.O=C(O)C(F)(F)F  -22.42%
48. COC1CCN(C(=O)Cn2ncc(N3CCCCC3)cc2=O)C1 (centres undefined)  -24.14%
49. CN1CCO[C@@H]2CN(S(=O)(=O)c3cccs3)CC[C@@H]2C1.O=C(O)C(F)(F)F  -26.8%
50. CS(=O)(=O)N1CCOCC2(CCN(C(=O)c3ccncc3)CC2)C1.O=C(O)C(F)(F)F  -27.09%
51. CC1CCN(C(=O)C(C)Oc2ccc3c(c2)OCO3)CC1 (centres undefined)  -27.65%
52. COC(=O)NCCC(=O)NCC1(c2cccc(Cl)c2)CC1  -27.72%
53. COCCNC(=O)[C@@H]1CN(Cc2sccc2C)C[C@H]2OCC[C@H]21.O=C(O)C(F)(F)F  -28.67%
54. O=C(NCc1ccco1)[C@@H]1CCO[C@@H]2CCN(c3ncccn3)C[C@H]21.O=C(O)C(F)(F)F  -31.43%
55. Cn1cccc1C(=O)NC(C)(C(N)=O)c1cccc(Cl)c1 (centres undefined)  -31.46%
56. O=C1NCCCC12CCN(S(=O)(=O)N1CCOCC1)C2 (centres undefined)  -32.12%
57. CCCn1ncc(-c2ccnc(N[C@@H]3C[C@@H]4CC[C@H]3C4)n2)c1C  -33.21%
58. Cc1cc(N2CCC(NC(=O)CCc3ccco3)CC2)nc(C)n1  -35.38%
59. CCC(c1ccccc1)N1CCN(CCO)CC1 (centres undefined)  -35.6%
60. Cc1nc(NC2CCS(=O)(=O)CC2)cc(C2CCCNC2)n1 (centres undefined)  -36.14%
61. CCNC(=O)CN1CCC(OCC2CCCO2)CC1 (centres undefined)  -42.16%
62. CN(C)c1cc(CNCc2ccc(N3CCOCC3)cc2)ccn1  -42.2%
63. O=C(COCCOc1ccccc1)NC1CCN(c2ccccn2)CC1  -45.63%
64. Cc1cc(N2CCC(N(C)C(=O)c3cccs3)CC2)nc(C)n1  -45.9%
65. COCC(O)CN(C)c1ccnc2ccc(Cl)cc12 (centres undefined)  -46.57%
66. CCc1ccccc1OCC(=O)N1CCOCC1c1ncon1 (centres undefined)  -47.11%
67. O=c1[nH]c2cc3c(cc2cc1CN1CCCC1c1ccccn1)CCC3 (centres undefined)  -51.8%
68. O=C(c1cn(-c2ccccc2Cl)nn1)N1CCN(CCO)CC1  -52.43%
69. COCC(O)CN(C)c1ccnc2cc(F)ccc12 (centres undefined)  -53.9%
70. Cc1nc(NCC23CCCN2CCC3)cc(C2CCCNC2)n1 (centres undefined)  -55.92%
71. CC(CN1CCOCC1)NC(=O)NCCc1ccc(Cl)s1 (centres undefined)  -56.29%
72. O=C(C1CCOC1)N1C[C@H]2CN(Cc3cccnc3)C(=O)[C@H]2C1.O=C(O)C(F)(F)F (some centres undefined)  -57.45%
73. COCC(=O)N1CCC2(CCN(c3cnn(C)c3)C2=O)C1 (centres undefined)  -59.68%
74. CCC(NC(=O)CCCN1CCCCC1)c1cn2cccnc2n1 (centres undefined)  -61.92%
75. CCN(CC)S(=O)(=O)NC1CCN(c2ccc(OC)cc2)CC1  -62%
76. Cl.Cn1cccc1C(=O)N1CCc2c(CNS(C)(=O)=O)cncc2C1  -73.02%
77. Cc1cc(N2CCC(O)CC2)nc(C)n1  -73.43%
78. CC(C)(C)c1ncc(CNc2ccccc2SCCC(N)=O)s1  -73.84%
79. CC1c2ncc(CN3CCN(C)CC3)n2CCN1Cc1cnn(C)c1.O=C(O)C(F)(F)F.O=C(O)C(F)(F)F.O=C(O)C(F)(F)F (centres undefined)  -76%
80. COc1c(C)cnc(CSc2nnc(NC3CC3)s2)c1C  -80.23%
81. CC(=O)NCCC(=O)NCC1(c2c(F)cccc2F)CCCC1  -84.52%
82. CN1CCO[C@@H]2CN(S(=O)(=O)c3cccnc3)C[C@@H]2C1.O=C(O)C(F)(F)F.O=C(O)C(F)(F)F  -85.76%
83. CCn1cnnc1C1CCN(C(=O)c2cc(C)c(C)s2)CC1  -85.96%
84. CCN(C(=O)COC)C(c1ccc(Cl)cc1)c1ccccn1 (centres undefined)  -96.63%
85. CCS(=O)(=O)CC(=O)NCC1(c2c(F)cccc2F)CCCC1  -98.46%
86. CC(c1cccnc1)N1CCN(CCO)CC1 (centres undefined)  -98.51%
87. CC(=O)N(C)CC(=O)NCC1(c2c(F)cccc2F)CCCC1  -102.3%
88. Cc1ccc(CN2CCC3(CC2)C(=O)NCCN3CC2CC2)o1  -112.7%
89. CCc1ccc(OCC(O)CN2CCN(CCO)CC2)cc1.Cl.Cl (centres undefined)  -114.3%
90. Cc1nc(CN2CCC3(CCN(Cc4cnn(C)c4)CC3)C2=O)cs1.O=C(O)C(F)(F)F.O=C(O)C(F)(F)F  -122%
91. Cc1ccccc1N1CCN(CCS(=O)(=O)c2ccc(Br)cc2)CC1  -132.7%
92. CC(=O)N1CCCn2nc(CNS(=O)(=O)N(C)C(C)C)cc2C1  -134.1%
93. O=S(=O)(NCCN1CC=CC1)c1cncc(Cl)c1  -138.1%
94. CC(=O)N1CCc2c(nc(N(C)C)nc2NCCCn2ccnc2C)C1  -154.1%
95. COc1ccccc1CC(=O)N1CC[C@H](O)[C@]2(CCCO2)C1  -156.8%
96. COCCNC(=O)c1nc(-c2ccc3cc[nH]c3c2)no1  -158.8%
97. CCN(CC)C(=O)COc1nc(C(C)C)no1  -177.8%
98. COC1COC2(CCN(C(=O)c3ccc4ccccc4c3)CC2)C1 (centres undefined)  -205.6%
99. O=S(=O)(NCCCN1CC=CC1)c1cncc(Cl)c1  -214.3%
